Screening data from PubChem.
BRCA1 expr up: increases BRCA1 expression; MCF7-BRCA1-FFLuc reporter, luminescence, 48 h; response scale: scaled: vehicle 0%, 10 µM genistein 100%; Potency, µM (highest dose often 46.1 µM), without a hit: at the top dose activation, most hits filed as activators; hit rate 1.1% among 380,000; note: potency is the fitted concentration of half-maximal effect; nearly all actives have a fitted effect of over 80% in size
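Activators of BRCA1 expression were detected as increased firefly luciferase luminescence in engineered MCF7 cells after 48 h compound incubation. Signals were scaled to genistein 10 microM as full activation.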
IL2 activator: activators of IL-2. hit rate 0.065% among 360,000. activation, % (series mostly up to about 46 µM). IL-2 activation reporter assay, cell-based qHTS; stimulated with anti-CD3/CD4/CD28 beads; in transgenic mouse T cells; in the data active = activation above about 50%; inconclusive = mostly about 30% to 49%; note: 0% is about no effect
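First, unstimulated transgenic mouse T cells were exposed to compound for 60 min. Next, anti-CD3/anti-CD4-coated beads with anti-CD28 were added. Finally, after 18 h at 37 degrees C, EGFP and DsRed were imaged.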
Nrf2 inh: Nrf2 pathway inhibition. A549 ARE-Fluc reporter, luciferase luminescence, 18-24 h. Potency, µM (highest dose often 46 µM), inactives show top-dose activity change, negative = inhibition, usual class: inhibitors. hit rate 2.1% among 360,000. AID 504444; note: potency is the fitted concentration of half-maximal effect; % is set by controls: 0 for no effect and ±100 for the full control effect; nearly all actives have a fitted effect of over 60% in size
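In this cell-based qHTS, ARE-driven firefly luciferase in A549 cells reports Nrf2 activity; the luminescent signal after BugLite lysis is the measured value, with a prior CellTiter-Fluor read for cell health.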
A549 tox: kills or reduces viability of A549 cells in Nrf2 counter-screen; A549 ARE-Fluc cells, CellTiter-Fluor viability, 18-24 h; AID 504648; hit rate 0.16% among 390,000; Potency, µM (titrated, usually from 46 µM), for the others: at the highest dose activity change, negative = cytotoxicity, actives largely listed as inhibitors; note: potency is the fitted concentration of half-maximal effect; % is set by controls: 0 for no effect and ±100 for the full control effect
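Cytotoxicity counterscreen: CellTiter-Fluor fluorescence was measured in A549 ARE_Fluc cells after 18-24 h of compound exposure in a concentration series. The subsequent BugLite luminescent read reports ARE-luciferase activity.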
Nrf2 activator: activates Nrf2 signaling | hit rate 0.31% among 410,000 | AID 624171 | AREc32 ARE-luciferase reporter (MCF7-derived line), luminescence, 24 h | Potency, µM (top dose mostly 46.1 µM), without a hit: top-dose activation, most hits filed as activators; note: potency is the fitted concentration of half-maximal effect; % of control where 0% means no effect; nearly all actives have a fitted effect of over 65% in size
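Quantitative high-throughput format: AREc32 reporter cells, 1000 per well, received compound by pin transfer and were incubated 24 hr at 37 deg C, 5% CO2, before Steady-Glo luminescence detection.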
p53 reactivation: restores transcriptional activity of mutant p53; H1299 p53-A138V BP100-luciferase reporter, luminescence, 24 h; Potency, µM (highest dose often 92.2 µM), for the others: at the top dose activity change, positive = activation, usual class: activators; hit rate 0.063% among 320,000; AID 504706; note: potency is the fitted concentration of half-maximal effect; % of control where 0% means no effect; nearly all actives have a fitted effect of over 45% in size
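p53-null H1299 cells stably carrying temperature-sensitive p53-A138V and a BP100-luciferase reporter were pinned with compounds (4-point, 1:5 series) and held 24 hrs at 37 deg C. Luminescence was read 10 min after detection reagent.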
* marks the source's active call; other numbers are inactive results; u = inconclusive; x = not tested or not shown. Only some compounds are listed: those with a hit (about 3.2% of all), similar ones and a draw of the others. Unless noted, calls come from the whole dose curve; as a rule, active = well fitted curve in the direction sought with a large enough effect; inconclusive = small, poorly fitted or top-dose-only effect, or another doubt; inactive = no such curve, though single readings can be large; an effect the other way counts as inactive or inconclusive.

SMILES	BRCA1 expr up	IL2 activator	Nrf2 inh	A549 tox	Nrf2 activator	p53 reactivation
O=C(Nc1cc(C(F)(F)F)ccc1Cl)c1ccc(NC(=O)C(F)(F)F)cc1	-46%	-5	u	6%	5%	-3%
O=C1c2ccc(Br)cc2C(=O)N1c1ccc(Cc2ccncc2)cc1	-14%	-3	21µM*	-14%	2%	-3%
COc1ccc(/C=C2/CCCC(CN(C)C)C2=O)cc1 (centres undefined)	-74%	-8	8%	0%	10µM*	x
O=C(Nc1ccc2ccccc2n1)C1CCCCC1	2.8µM*	1	u	-5%	0%	u
O=C1/C(=C/c2cccnc2)CCc2c1[nH]c1ccccc21	u	-3	u	-14%	u	13%
CS(=O)(=O)c1ccc(S(=O)CC(=O)OCc2ccccc2)c([N+](=O)[O-])c1 (centres undefined)	-86%	-6	18µM*	u	u	-12%
COC(=O)N/N=C(C)/C=C/c1ccccc1	3.5µM*	-6	8%	-3%	3%	x
Fc1ccc2[nH]c3c(N4CCN(c5ccccc5)CC4)ncnc3c2c1	-91%	-1	13µM*	u	-2%	-25%
COc1ccc(CC(=O)Nc2ccc(C(N)=O)cc2)cc1	-5%	1	7%	2%	-1%	-1%
Cc1ccc(CSc2nc3ccsc3c(=O)n2Cc2ccccn2)cc1	1%	-5	1%	-7%	1%	-7%
CC(=O)c1cccc(Nc2c3c(nc4ccccc24)CCC3)c1	-49%	-1	-14%	1%	0%	-3%
CCCCOc1ccc(-c2nnc(N)s2)cc1	6.3µM*	-2	1%	6%	2%	14%
CC(Sc1nc(N)cc(=O)[nH]1)C(=O)Nc1sc2c(c1C#N)CCCC2 (centres undefined)	-24%	0	13µM*	-30%	3%	-6%
COc1ccc(OCCC(=O)N2CCCCC2)cc1	11µM*	1	u	-2%	3%	27%
COc1ccc(C(=O)Nc2ccc3nc(SCC(=O)N4CCCC4)sc3c2)cc1	x	x	-9%	-2%	5%	x
O=C(c1ccc(-c2ccccc2Cl)o1)N1CCCC(C(F)(F)F)C1 (centres undefined)	13µM*	0	u	18%	4%	u
COc1cc(C2Nc3ccccc3C(=O)N2c2ccccc2)ccc1O (centres undefined)	7.9µM*	1	u	-7%	2%	u
Cc1ccccc1NS(=O)(=O)c1cc(C(=O)Nc2cccc(N(C)S(C)(=O)=O)c2)ccc1C	-6%	2	18µM*	u	3%	-12%
CC1Cn2c(C(=O)NCc3ccccc3Cl)cc3cccc(c32)S1 (centres undefined)	x	x	19%	9%	4%	x
O=C(c1ccc(N2CCCCC2)c([N+](=O)[O-])c1)N(Cc1ccccc1)c1ccccn1	-47%	-1	16µM*	-8%	3%	-1%
COc1ccc(OCCC(=O)N2CCN(C)CC2)cc1	-7%	0	13%	1%	0%	x
CCCSCCCNC(=O)CN1C(=O)COc2ccc(S(=O)(=O)N3CCCCCC3)cc21	-6%	x	-27%	-25%	1%	x
N#Cc1c2c(c(Cl)n3c1nc1ccccc13)CCCC2	-1%	x	x	x	x	x
CCOc1ccc(C2C(=O)N(C3CCCCCC3)CC(=O)N2Cc2ccc(F)cc2)cc1OC (centres undefined)	x	x	x	5%	4%	x
Cc1cccc(N(C(=O)c2snc(C(N)=O)c2N)C(C(=O)NCc2ccccc2)c2ccncc2)c1 (centres undefined)	-36%	1	23µM*	-15%	0%	-6%
SMILES	BRCA1 expr up	IL2 activator	Nrf2 inh	A549 tox	Nrf2 activator	p53 reactivation
COc1cc(SC)ccc1C(=O)Nc1nc2ccccc2[nH]1	-102%	-3	1.6µM*	-12%	-2%	-26%
CCSc1ncc(Cl)c(C(=O)N2CCN(c3ccccc3OC)CC2)n1	x	x	-8%	0%	0%	x
COc1ccc(C2/C=C\CN(C(=O)C3CCCC3)C(C)C(=O)N2Cc2ccc(F)cc2)cc1 (centres undefined)	x	x	-15%	-13%	x	x
O=C(Nc1ccc2c(c1)OCO2)c1ccc2nc[nH]c2c1	5.6µM*	2	u	-5%	2%	13%
Cc1cc(N2C(=O)c3ccccc3C2=O)no1	x	x	14%	1%	x	x
COc1ccc(OC)c(N(C)S(=O)(=O)c2ccc3c(c2)NC(=O)CC(=O)N3)c1	x	x	-9%	1%	0%	x
Cc1ccc2oc(-c3ccco3)cc(=O)c2c1	3.5µM*	-2	u	1%	u	4%
CCOc1c(Cl)cc(/C=N/NC(N)=S)cc1OC	-2%	-3	21µM*	5%	6%	u
CCCCCSc1nnc2c(n1)OC(c1ccc(C)s1)N(C(C)=O)c1ccccc1-2 (centres undefined)	x	x	u	u	-2%	x
O=c1oc(CCCO)cc2ccc(/C=C/c3cccc([N+](=O)[O-])c3)cc12	6.3µM*	0	u	2%	8%	11%
O=c1c2ccccc2nc(-c2ccccc2O)n1Cc1ccccc1	x	x	13%	1%	x	x
COc1ccc(-c2cc(C)nc(SCC(=O)c3cccc([N+](=O)[O-])c3)n2)cc1	-45%	2	21µM*	-22%	0%	-5%
N#Cc1c(C(F)(F)F)cc(-c2ccccc2)nc1SCCN1CCOCC1	-78%	0	u	-2%	12%	-1%
CC(C)CCNC(=O)NC(=O)COC(=O)/C=C/c1cc(Br)ccc1F	3%	-1	-5%	2%	1%	3%
O=[N+]([O-])c1ccc(-c2nc(C(Cl)Cl)c3ccccc3n2)cc1	-2%	-1	15µM*	u	3%	8%
COc1ccc2cc3cc(C(=O)Nc4ccccc4N4CCN(C)CC4)oc3nc2c1	-33%	-2	-17%	-8%	4%	-5%
Oc1ccc(/C=N/Nc2nccnc2Cl)cc1	71%	-1	u	0%	6%	u
CCc1ccc(-n2nc3ccc(NC(=O)c4ccc(C#N)cc4F)cc3n2)cc1	18%	x	9%	0%	0%	x
CCC(C)n1c(=O)c2sccc2n2c(CCCC(=O)Nc3ccc(F)cc3)nnc12 (centres undefined)	x	x	-10%	-2%	1%	x
Cn1c(=O)c(/C=C/c2ccccc2)nc2ccccc21	-12%	0	u	2%	5µM*	u
C/C(=N\NC(=S)NC1CCCCC1)c1ccccc1	34%	-2	22%	13%	4%	25µM*
COc1cccc(C2C(C(=O)Nc3ccccc3)=C(C)Nc3nc(-c4ccccc4)nn32)c1OC (centres undefined)	-70%	x	18µM*	-25%	-1%	x
CCNC(=S)Nc1ccc(Cl)c([N+](=O)[O-])c1	2%	-1	18µM*	u	3%	6%
CCC(=O)c1ccc(OCc2ccc(C#N)cc2)cc1	3.5µM*	-1	u	3%	2%	u
